Inconclusive results are not listed. Activity calls are given as the source filed them. Unless noted, calls come from the whole dose curve.
Experiments:
[1] = Nuclear factor erythroid 2-related factor 2/antioxidant responsive element (Nrf2/ARE) small molecule agonists: qHTS cell viability counter screen in human keratinocytes (AID 1919968; active = well fitted curve in the direction sought with a large enough effect in the repeat runs; an effect the other way counts as inactive or inconclusive; note: nearly all actives have a fitted effect of over 55% in size)
In short: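 KeratinoSens cells (HaCaT keratinocytes stably carrying an ARE-luciferase reporter) were seeded at 1,500 cells/well and rested 5 h at 37 C/5% CO2. They were then exposed to compounds in DMSO for 23 h. Viability was read by CellTiter-Fluor fluorescence after 1 h.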

[2] = biological target: Gonadotropin-releasing hormone receptor (Homo sapiens) (UniProt P30968); experiment: Human gonadotropin-releasing hormone receptor (GnRHR) small molecule agonists, calcium flux assay in GnRHR-HEK293 cells (AID 1920063); note: nearly all actives have a fitted effect of over 35% in size
In short: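 HEK293 cells stably expressing human GnRHR were plated 18 h at 37 °C, loaded with calcium dye 1 h at 37 °C, then given compound in agonist mode; fluorescence (Ex/Em 480/540) read kinetically for 3 min at 1 s intervals.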

[3] = biological target: KiSS-1 receptor (Homo sapiens) (UniProt Q969F8); experiment: Human kisspeptin (KISS1R) small molecule agonists, calcium flux assay in KISS1R-HEK293 cells (AID 1920064; active = well fitted curve in the direction sought with a large enough effect in the repeat runs; an effect the other way counts as inactive or inconclusive)
In short: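 HEK293 cells stably expressing human KISS1R were plated 18 h at 37 °C, loaded with calcium dye for 1 h at 37 °C, then given compound by pin tool. Fluorescence (Ex/Em 480/540) was read kinetically for 3 min.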

[4] = G protein-coupled receptor (GPCR) small molecule agonists, calcium flux assay: HEK293 wild type cell line counter screen (AID 1920065)
In short: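 Cells were plated and cultured 18 h at 37 C/5% CO2, then loaded with calcium dye for 1 h at 37 C. Compounds in DMSO were pin-transferred in agonist mode, and fluorescence (Ex/Em 480/540) was read kinetically for 3 min at 1 s intervals.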

[5] = p53 small molecule agonists, cell-based qHTS assay with human liver microsomes (AID 1963577)
In short: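 Fluorescence of the beta-lactamase reporter in p53RE-bla cells, detected with LiveBLAzer substrate (2 h, room temperature, dark), served as the read-out after 16 h compound exposure at 37 C with human liver microsomes and NADPH, each 0.5 mg/mL final.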

[6] = p53 small molecule agonists, cell-based qHTS assay with rat liver microsomes (AID 1963578)
In short: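 Cells carrying a p53 response element–beta-lactamase reporter were plated and rested 5 h, then dosed with compound in DMSO plus rat liver microsomes and NADPH, each at 0.5 mg/mL final. After 16 h at 37 C, LiveBLAzer substrate was added for 2 h.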

[7] = p53 small molecule agonists, cell-based qHTS assay with human liver microsomes: qHTS cell viability counter screen (AID 1963579); note: nearly all actives have a fitted effect of over 45% in size
In short: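 Cytotoxicity counter screen: p53RE-bla, 4,000 cells/well; 5 h settle, 37 C/5% CO2; cpd + HLM 0.5 mg/mL + NADPH 0.5 mg/mL (final); 16 h, 37 C; CellTiter-Glo, 30 min RT, luminescence.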

[8] = p53 small molecule agonists, cell-based qHTS assay: qHTS cell viability counter screen (AID 1963581); note: nearly all actives have a fitted effect of over 45% in size
In short: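 p53RE-bla HCT-116 cells were exposed to compounds for 16 h at 37 C; after the beta-lactamase FRET read in the same wells, CellTiter-Glo was added and luminescence (intracellular ATP) read after 30 min at room temperature.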

[9] = p53 small molecule agonists, cell-based qHTS assay (AID 1963582; active = well fitted activation curve with a large enough effect in the signal ratio in the repeat runs, not every such curve was filed as active; the % refers to the signal ratio)
In short: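 p53RE-bla beta-lactamase reporter cells rested 5 h at 37 C/5% CO2, then received compounds in DMSO by pin transfer and were incubated 16 h at 37 C. LiveBLAzer B/G FRET substrate was loaded for 2 h at room temperature before fluorescence reading.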

[10] = biological target: 5-hydroxytryptamine receptor 2A (Homo sapiens) (UniProt P28223); experiment: 5-hydroxytryptamine receptor 2A (HTR2A) small molecule antagonists, cell-based qHTS assay (AID 1963586); note: nearly all actives have a fitted effect of over 45% in size
In short: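 Antagonist-mode intracellular calcium assay: DOI (4 nM) added after 5 min compound pre-incubation at room temperature to dye-loaded HTR2A-CHO cells. Fluorescence followed for 3 min, sampled every second.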

[11] = biological target: 5-hydroxytryptamine receptor 2A (Homo sapiens) (UniProt P28223); experiment: 5-hydroxytryptamine receptor 2A (HTR2A) small molecule agonists, cell-based qHTS assay (AID 1963587); note: nearly all actives have a fitted effect of over 30% in size
In short: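 HTR2A-CHO cells, plated 18 h at 37 C/5% CO2, dye-loaded 1 h at 37 C; compounds in DMSO added by pin tool (agonist mode). Intracellular calcium flux read as kinetic fluorescence on FDSS over 2 min at 1 s intervals.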

[12] = biological target: Muscarinic acetylcholine receptor M1 (Homo sapiens) (UniProt P11229); experiment: Cholinergic receptor muscarinic 1 (CHRM1) small molecule antagonists, cell-based qHTS assay (AID 1963588); note: nearly all actives have a fitted effect of over 40% in size
In short: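 CHRM1-CHO calcium-flux assay, antagonist mode. Cells were seeded 18 h, dye-loaded 1 h at 37 C and given compound for 5 min at RT, then acetylcholine was added at 50nM. FDSS fluorescence was read 3 min; 15 concentrations, three runs.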

[13] = biological target: Muscarinic acetylcholine receptor M1 (Homo sapiens) (UniProt P11229); experiment: Cholinergic receptor muscarinic 1 (CHRM1) small molecule agonists, cell-based qHTS assay (AID 1963589); note: nearly all actives have a fitted effect of over 35% in size
In short: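 CHO cells stably expressing human CHRM1, seeded 18 h at 37 C/5% CO2, dye-loaded 1 h at 37 C, then given compound in agonist mode; intracellular calcium fluorescence read kinetically at 1 s intervals. Fifteen concentrations, three independent runs.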

[14] = cAMP Responsive Elements (CRE) small molecule agonists, cell-based qHTS assay (AID 1963590)
In short: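 CRE-bla HEK 293T cells in DMEM with 10% dialyzed FBS, NEAA, pyruvate and 25 mM HEPES were plated 18 h at 37 C/5% CO2, then exposed to compounds in DMSO for 3 h before LiveBLAzer B/G FRET substrate addition.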

[15] = cAMP Responsive Elements (CRE) small molecule antagonists, cell-based qHTS assay (AID 1963591; active = well fitted inhibition curve with a large enough effect in the signal ratio in the repeat runs, not every such curve was filed as active; the % refers to the signal ratio)
In short: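 CRE-bla HEK293T cells were plated 18 h at 37 °C/5% CO2, pinned with compound in DMSO, then stimulated with NKH477 at 0.25 uM final for 3 h. LiveBLAzer B/G FRET substrate was added and plates incubated 2 h at room temperature.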

[16] = biological target: D(2) dopamine receptor (Homo sapiens) (UniProt P14416); experiment: Dopamine D2 receptor (DRD2) small molecule agonists, cell-based qHTS assay (AID 1963594); note: nearly all actives have a fitted effect of over 35% in size
In short: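 HEK293 cells stably expressing DRD2 were cultured 24 h at 37 C, then given Ro20-1724 (0.1 mM final) and compounds for 10 min at room temperature. NKH477 (200nM) was then added for 30 min. cAMP was read by HTRF.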

[17] = biological target: D(2) dopamine receptor (Homo sapiens) (UniProt P14416); experiment: Dopamine D2 receptor (DRD2) small molecule antagonists, cell-based qHTS assay (AID 1963595; active = well fitted inhibition curve with a large enough effect in the signal ratio in the repeat runs, with a control signal flat; the % refers to the signal ratio)
In short: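 Readout: HTRF cAMP, cAMP-d2 competing with cellular cAMP for anti-cAMP cryptate, read after 1 h. Cells: DRD2-HEK293. Conditions: 0.1 mM Ro20-1724, 12 nM quinpirole, 200 nM NKH477, 30 min RT.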

[18] = p53 small molecule agonists, cell-based qHTS assay with rat liver microsomes: qHTS cell viability counter screen (AID 1963580); note: nearly all actives have a fitted effect of over 45% in size
In short: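 In HCT-116 cells carrying a p53 response element-bla reporter, compounds were metabolically activated in situ by rat liver microsomes with NADPH over 16 h. Cell ATP content then served as the cytotoxicity measure.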

[19] = biological target: Beta-2 adrenergic receptor (Homo sapiens) (UniProt P07550); experiment: Adrenergic beta2 receptor (ADRB2) small molecule antagonists, cell-based qHTS assay (AID 1963592); note: series mostly up to about 92 µM; nearly all actives have a fitted effect of over 50% in size
In short: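 Cells (CHO, stable ADRB2 overexpression) incubated 18-20hr at 37C; compounds added from DMSO; agonist mix (1nM isoproterenol, 100uM IBMX, 25uM Ro-20-1724) added; 0.5hr RT; d2-cAMP and anti-cAMP-cryptate added; 1hr RT; 665/615 nm read.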

Measured: Potency

Sequence of D(2) dopamine receptor (Homo sapiens) (P14416 whole entry, looked up): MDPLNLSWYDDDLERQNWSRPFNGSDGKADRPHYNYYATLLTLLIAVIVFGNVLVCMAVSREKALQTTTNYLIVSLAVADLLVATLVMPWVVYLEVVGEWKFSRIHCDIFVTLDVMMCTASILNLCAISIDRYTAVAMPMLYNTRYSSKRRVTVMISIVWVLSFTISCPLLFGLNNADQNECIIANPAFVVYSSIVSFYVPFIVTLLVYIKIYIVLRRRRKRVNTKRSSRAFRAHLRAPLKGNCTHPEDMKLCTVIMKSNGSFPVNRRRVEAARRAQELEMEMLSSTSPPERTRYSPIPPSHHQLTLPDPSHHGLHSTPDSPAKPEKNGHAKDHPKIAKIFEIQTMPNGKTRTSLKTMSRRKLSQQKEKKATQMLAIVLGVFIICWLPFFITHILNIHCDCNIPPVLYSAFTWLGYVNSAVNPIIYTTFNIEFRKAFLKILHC
Sequence of KiSS-1 receptor (Homo sapiens) (Q969F8 whole entry, looked up): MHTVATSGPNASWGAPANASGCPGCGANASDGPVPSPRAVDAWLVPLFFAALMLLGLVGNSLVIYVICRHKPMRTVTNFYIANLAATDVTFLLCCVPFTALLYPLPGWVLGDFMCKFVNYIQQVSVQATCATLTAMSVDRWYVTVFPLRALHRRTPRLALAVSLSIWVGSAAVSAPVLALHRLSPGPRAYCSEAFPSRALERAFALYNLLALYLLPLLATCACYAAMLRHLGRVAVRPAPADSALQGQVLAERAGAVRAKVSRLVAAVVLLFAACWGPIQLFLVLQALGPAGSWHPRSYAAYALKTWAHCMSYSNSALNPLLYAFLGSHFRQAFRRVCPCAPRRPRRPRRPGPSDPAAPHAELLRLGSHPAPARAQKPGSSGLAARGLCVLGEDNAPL
Sequence of Muscarinic acetylcholine receptor M1 (Homo sapiens) (P11229 whole entry, looked up): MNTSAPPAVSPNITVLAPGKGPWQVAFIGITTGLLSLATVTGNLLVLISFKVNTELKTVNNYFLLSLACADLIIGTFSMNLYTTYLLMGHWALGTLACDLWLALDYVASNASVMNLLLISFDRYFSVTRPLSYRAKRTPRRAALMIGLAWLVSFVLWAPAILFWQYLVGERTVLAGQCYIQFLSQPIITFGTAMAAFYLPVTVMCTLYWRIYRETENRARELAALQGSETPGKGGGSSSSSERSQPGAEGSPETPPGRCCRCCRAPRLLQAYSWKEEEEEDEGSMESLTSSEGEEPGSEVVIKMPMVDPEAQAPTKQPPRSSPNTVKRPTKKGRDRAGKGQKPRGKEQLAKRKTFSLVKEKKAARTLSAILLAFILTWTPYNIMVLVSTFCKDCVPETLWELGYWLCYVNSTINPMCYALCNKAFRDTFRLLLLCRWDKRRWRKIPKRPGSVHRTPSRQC
Sequence of 5-hydroxytryptamine receptor 2A (Homo sapiens) (P28223 whole entry, looked up): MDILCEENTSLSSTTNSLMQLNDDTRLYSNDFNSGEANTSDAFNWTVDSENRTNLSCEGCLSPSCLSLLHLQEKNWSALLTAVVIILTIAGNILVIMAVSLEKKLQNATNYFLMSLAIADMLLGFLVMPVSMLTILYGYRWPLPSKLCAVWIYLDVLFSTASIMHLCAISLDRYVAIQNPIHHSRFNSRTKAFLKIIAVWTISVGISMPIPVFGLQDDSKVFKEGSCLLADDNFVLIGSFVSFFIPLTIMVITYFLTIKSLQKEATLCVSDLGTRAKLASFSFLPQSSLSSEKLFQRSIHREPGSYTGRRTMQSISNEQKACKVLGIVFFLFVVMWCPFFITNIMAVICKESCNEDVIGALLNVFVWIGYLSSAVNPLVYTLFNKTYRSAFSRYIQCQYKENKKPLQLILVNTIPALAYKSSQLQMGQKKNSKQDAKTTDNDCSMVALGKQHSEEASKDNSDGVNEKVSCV
Sequence of Beta-2 adrenergic receptor (Homo sapiens) (P07550 whole entry, looked up): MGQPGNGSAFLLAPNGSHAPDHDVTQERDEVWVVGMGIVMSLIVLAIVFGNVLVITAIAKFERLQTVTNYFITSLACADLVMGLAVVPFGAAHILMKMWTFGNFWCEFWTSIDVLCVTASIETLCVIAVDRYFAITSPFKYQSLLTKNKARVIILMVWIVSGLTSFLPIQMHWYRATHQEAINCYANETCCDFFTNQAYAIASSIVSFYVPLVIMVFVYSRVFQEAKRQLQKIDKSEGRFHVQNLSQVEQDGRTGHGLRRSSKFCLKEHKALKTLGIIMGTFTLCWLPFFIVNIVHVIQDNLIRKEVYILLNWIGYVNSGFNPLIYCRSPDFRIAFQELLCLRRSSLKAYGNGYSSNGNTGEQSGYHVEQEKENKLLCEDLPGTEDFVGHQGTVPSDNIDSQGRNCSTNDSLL
Sequence of Gonadotropin-releasing hormone receptor (Homo sapiens) (P30968 whole entry, looked up): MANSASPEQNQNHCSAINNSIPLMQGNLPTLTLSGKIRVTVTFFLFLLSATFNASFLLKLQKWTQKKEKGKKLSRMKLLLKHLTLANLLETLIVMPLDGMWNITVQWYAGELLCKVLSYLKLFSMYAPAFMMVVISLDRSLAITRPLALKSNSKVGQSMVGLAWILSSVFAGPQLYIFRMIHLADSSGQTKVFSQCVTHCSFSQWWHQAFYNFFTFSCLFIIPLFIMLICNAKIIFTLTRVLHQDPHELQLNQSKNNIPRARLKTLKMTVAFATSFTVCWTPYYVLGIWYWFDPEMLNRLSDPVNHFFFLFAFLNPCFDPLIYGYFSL

CC1(C)OC[C@@H](COC(=O)CCc2ccc(OC[C@@H](O)CNCCNC(=O)N3CCOCC3)cc2)O1
not listed: [18] | [19]
inactive: all other assays above

CCCSS/C(CCO)=C(\C)N(C=O)Cc1cnc(C)nc1N
not listed: [8] | [9]
inactive: all other assays above

O=CC(=O)c1ccccc1
not listed: [15] | [18]
inactive: all other assays above

CCc1ccc(CC)cc1
not listed: [14] | [16] | [18]
inactive: all other assays above

CCCCCCCCCCCBr
not listed: [8]
inactive: all other assays above

C#Cc1ccc(-c2ccccc2F)cc1
not listed: [4] | [9] | [10] | [14]
inactive: all other assays above

O=C(O)Cc1cn(-c2ccccc2)nc1-c1ccc(Cl)cc1
not listed: [6] | [7] | [8] | [14] | [15]
inactive: all other assays above

OC1(c2ccccc2)CCNCC1
not listed: [2] | [15]
inactive: all other assays above

— PubChem BioAssay (Tox21)
